Test results reported in PubChem BioAssay AID1159580 (chemical genetic matrix, 2015).
“And” between values parts separate entries of the source, which are not always exact repeats. Equal values may be shown once. Screen size: about 5,500 compounds; about 2,000 (36%) were called active. Not shown: some 18% with an inconclusive outcome. Cut-off read from the data, not from the text of the source: active = normalized growth mostly below about 0.91 (no sharp cut-off); inconclusive = no clear call, values can overlap the other calls; inactive = mostly above about 0.92. The list shows a part of the results.

Test: chemical genetic growth profiling, strain panel (AID 1159580);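 note: tested at 20 µM; growth read once vehicle control cultures reached saturation at 30 °C; 1 = growth at the plate median or of vehicle wells; lower values mean less growth of the strain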
Conditions: S. cerevisiae deletion strains, growth OD

Measured: normalized growth

COc1cc([C@@H]2c3cc4c(cc3C(O[C@@H]3O[C@@H]5CO[C@@H](c6cccs6)OC5[C@H](O)[C@H]3O)C3COC(=O)[C@@H]32)OCO4)cc(OC)c1O (stereo not given in full)
inactive: locus YAL013W, strain DEP1, stronger effect = lower value 1.01 | locus YAL021C, strain ccr4, stronger effect = lower value 0.986 | locus YAL026C, strain drs2, stronger effect = lower value 0.957 | locus YAL030W, strain snc1, stronger effect = lower value 0.995 | locus YBL061C, strain skt5, stronger effect = lower value 0.981 | locus YBR009C, strain hhf1, stronger effect = lower value 0.955 | locus YBR021W, strain FUR4, stronger effect = lower value 1 | locus YBR023C, strain chs3, stronger effect = lower value 1.01 | locus YBR171W, strain sec66, stronger effect = lower value 0.981 | locus YBR229C, strain ROT2, stronger effect = lower value 1 | locus YBR231C, strain swc5, stronger effect = lower value 0.997 | locus YBR279W, strain paf1, stronger effect = lower value 0.967 | locus YCL011C, strain gbp2, stronger effect = lower value 0.987 | locus YCL016C, strain dcc1, stronger effect = lower value 1.02 | locus YCL029C, strain bik1, stronger effect = lower value 1.03 | locus YCL061C, strain MRC1, stronger effect = lower value 0.969 | locus YCL069W, strain vba3, stronger effect = lower value 0.971 | locus YCR088W, strain abp1, stronger effect = lower value 0.984 | locus YDL005C, strain med2, stronger effect = lower value 0.971 | locus YDL035C, strain GPR1, stronger effect = lower value 1.02 | locus YDL040C, strain nat1, stronger effect = lower value 0.982 | locus YDL074C, strain BRE1, stronger effect = lower value 0.996 | locus YDL101C, strain DUN1, stronger effect = lower value 1.01 | locus YDL134C, strain PPH21, stronger effect = lower value 1.01 | locus YDL185W, strain tfp1, stronger effect = lower value 1.03 | locus YDL192W, strain arf1, stronger effect = lower value 1.02 | locus YDR001C, strain nth1, stronger effect = lower value 0.985 | locus YDR069C, strain doa4, stronger effect = lower value 0.983 | locus YDR101C, strain arx1, stronger effect = lower value 1 | locus YDR137W, strain rgp1, stronger effect = lower value 0.972 | locus YDR150W, strain NUM1, stronger effect = lower value 0.998 | locus YDR159W, strain sac3, stronger effect = lower value 0.932 | locus YDR162C, strain NBP2, stronger effect = lower value 1.01 | locus YDR195W, strain ref2 0.961 | locus YDR297W, strain sur2, stronger effect = lower value 0.992 | locus YDR318W, strain mcm21, stronger effect = lower value 1.02 | locus YDR334W, strain swr1, stronger effect = lower value 0.972 | locus YDR335W, strain msn5, stronger effect = lower value 0.99 | locus YDR388W, stronger effect = lower value 1.01 | locus YDR392W, strain spt3, stronger effect = lower value 0.97 | locus YDR502C, strain sam2, stronger effect = lower value 1.02 | locus YEL003W, strain gim4, stronger effect = lower value 0.969 | locus YEL037C, strain rad23, stronger effect = lower value 0.964 | locus YEL061C, strain CIN8 (second series), stronger effect = lower value 0.967 | locus YEL061C, strain CIN8, stronger effect = lower value 1 | locus YER015W, strain faa2, stronger effect = lower value 0.989 | locus YER016W, strain bim1, stronger effect = lower value 0.999 | locus YER110C, stronger effect = lower value 1.02 | locus YER111C, strain swi4, stronger effect = lower value 0.98 | locus YER155C, strain BEM2 (second series), stronger effect = lower value 1.01 | locus YER155C, strain BEM2, stronger effect = lower value 1 | locus YER167W, strain BCK2, stronger effect = lower value 1.01 | locus YFR010W, strain ubp6, stronger effect = lower value 0.956 | locus YGL078C, strain dbp3, stronger effect = lower value 1.02 | locus YGL086W, strain mad1, stronger effect = lower value 1.01 | locus YGL167C, strain pmr1, stronger effect = lower value 0.981 | locus YGL173C, strain kem1, stronger effect = lower value 0.983 | locus YGL227W, strain vid30, stronger effect = lower value 0.994 | locus YGL240W, strain doc1, stronger effect = lower value 1.01 | locus YGL248W, strain PDE1, stronger effect = lower value 1 | locus YGL253W, strain hxk2, stronger effect = lower value 0.964 | locus YGR135W, strain pre9, stronger effect = lower value 1.01 | locus YGR229C, strain SMI1, stronger effect = lower value 1 | locus YGR252W, strain gcn5, stronger effect = lower value 1.03 | locus YHR013C, strain ard1, stronger effect = lower value 0.997 | locus YHR027C, strain rpn1, stronger effect = lower value 0.975 | locus YHR030C, strain SLT2, stronger effect = lower value 1 and 1.02 | locus YHR079C, strain IRE1 (second series), stronger effect = lower value 1.02 | locus YHR079C, strain IRE1, stronger effect = lower value 1.01 | locus YHR094C, strain hxt1, stronger effect = lower value 1.01 | locus YHR129C, strain ARP1, stronger effect = lower value 1 | locus YHR142W, strain chs7, stronger effect = lower value 0.981 | locus YHR200W, strain rpn10, stronger effect = lower value 1.01 | locus YIL066C, strain RNR3, stronger effect = lower value 1.01 | locus YIL073C, strain SPO22, stronger effect = lower value 1.04 | locus YIL125W, strain kgd1, stronger effect = lower value 1.01 | locus YIR030C, strain dcg1, stronger effect = lower value 1.02 | locus YJL092W, strain hpr5, stronger effect = lower value 0.977 | locus YJL095W, strain BCK1 (second series), stronger effect = lower value 0.992 | locus YJL095W, strain BCK1, stronger effect = lower value 0.991 and 1 | locus YJL115W, strain asf1, stronger effect = lower value 0.96 | locus YJL129C, strain trk1, stronger effect = lower value 0.993 | locus YJL134W, strain LCB3, stronger effect = lower value 1 | locus YJL154C, strain vps35, stronger effect = lower value 0.979 | locus YJL164C, strain tpk1, stronger effect = lower value 0.962 | locus YJL166W, strain qcr8, stronger effect = lower value 1.01 | locus YJL168C, strain set2, stronger effect = lower value 1.01 | locus YJL187C, strain SWE1 (second series), stronger effect = lower value 1 | locus YJL187C, strain SWE1, stronger effect = lower value 0.984 | locus YJR043C, strain POL32, stronger effect = lower value 0.982
